Fluorescence intensity data for 60 molecules are collected here from PubChem BioAssay AID624483 (NMMLSC, 2012).

Out of some 360,000 compounds screened, about 11,000 (3.1%) were called active. Inconclusive results (about 2%) are left out. This is one part of a sample in which actives are shown more often than they occur. A number with no mark means an inactive call. Cut-off read from the data, not from the text of the source: active = fluorescence intensity above about 16000; inconclusive = no clear call, values can overlap the other calls; inactive = below that.

This test in a line: compound fluorescence in toxin protease inhibitor counterscreen, primary screen, artefact control for toxin protease inhibitor project, biochemical, multiplex microsphere, HTS (AID 624483). Conditions: compound autofluorescence counterscreen, microsphere flow cytometry; active compounds read high. A general note: The purpose of a counterscreen is to sort out artefacts and off-target activity.
With `C/C(=N\NS(=O)(=O)c1ccccc1)c1c(O)cc(C)oc1=O`, the fluorescence intensity was 5910. In the case of `COc1ccc(Br)cc1CN(C)C(=O)C1CC(=O)N(C2CCCC2)C1` (stereo not given), the fluorescence intensity is 3870. As for `COC(=O)c1c(C)[nH]c(C(=O)NCCc2ccc(S(N)(=O)=O)cc2)c1C`, the figure is 3790; as for `Cc1ccc(S(=O)(=O)N2CCC(C(=O)OCC(=O)N3CC(=O)Nc4ccccc43)CC2)cc1`, 23100 (active); as for `CCc1nc2ccc(C(=O)N3CCC(O)(Cc4ccccc4)CC3)cn2c1N(C)C(=O)Cc1ccccc1`, 3520. `Cc1ccc(S(=O)(=O)N2CCC(C)CC2)cc1C(=O)NCc1ccccn1`: the fluorescence intensity was 5690. Consider `CS(=O)(=O)N(CC(=O)N1CCc2ccccc2C1)c1ccc(Br)cc1`, for which the fluorescence intensity was 4000. Regarding `FC(F)(F)c1nnc2sc(-c3ccco3)nn12`, the fluorescence intensity is 22400 (active). With `CCCOc1cc(C)c(S(=O)(=O)n2nnc3ccccc32)cc1C`, the fluorescence intensity was 16800 (active). Turning to `CCCc1[nH]nc2c1C(c1ccc(OC(=O)c3ccco3)cc1)C(C#N)=C(N)O2` (stereo not given), the fluorescence intensity was 17200 (active). As for `COc1cccc(N2CCN(C3CC(=O)N(c4ccc(Cl)cc4)C3=O)CC2)c1` (stereo not given), the fluorescence intensity was 2900. With `NC(=O)c1c(NC(=O)CSc2nnc(-c3ccco3)n2N)sc2c1CCCC2`, the fluorescence intensity is 2490. In the case of `Cc1sc(NC(=O)c2ccc3ncsc3c2)c(C(N)=O)c1C`, the fluorescence intensity is 5240.

For `CC(=O)c1c(Nc2ccccc2)sc(C(=O)c2ccccc2)c1C`, the fluorescence intensity was 2060.

Regarding `CCOc1cc(C)c(S(=O)(=O)NCc2ccccn2)cc1C`, the fluorescence intensity is 3700. For the molecule `CC1=C(C(N)=O)C(c2ccc(F)cc2)n2nc(CCCO)nc2N1` (stereo not given), the fluorescence intensity is 3660.

On to `COc1ccc(-c2csc(Nc3cccc(C)n3)n2)cc1OC`, for which the fluorescence intensity is 3770. For the molecule `O=C(CN1CCSCC1)N/N=C/c1ccc(F)cc1F`, the fluorescence intensity was 23700 (active). For the molecule `CC(NC(=O)c1ccco1)C(=O)Nc1nc(-c2ccccn2)cs1` (stereo not given), the fluorescence intensity is 20700 (active).

With `CCOc1ccc2nc(Cl)c(C3CC(c4ccccc4)=NN3C(=O)c3cccs3)cc2c1` (stereo not given), the fluorescence intensity was 2410. Take `CC(=O)NC1=NC(=O)CS1`: the fluorescence intensity is 22000 (active). In the case of `CCc1ccc([C@@H]2CC(=O)[C@@H]3CN(S(=O)(=O)c4ccc(C)cc4)[C@H](c4ccc(Cl)cc4)C[C@@H]3N2S(=O)(=O)c2ccc(C)cc2)cc1`, the fluorescence intensity is 6290.

For `CCN(C(=O)CSc1nnnn1-c1ccccc1OC)C1CCS(=O)(=O)C1` (stereo not given), the fluorescence intensity is 5910.

For `Cc1ccccc1CSCC(=O)NC(=O)NC(C)(C)C`, the fluorescence intensity is 11200. On to `Cc1ccc2c(O)c(Cc3ccccc3)c(=O)[nH]c2n1`, for which the fluorescence intensity was 3740.

As for `CC1(C)CC(=O)C/C(=N\NC(=O)c2cccs2)C1`, the fluorescence intensity was 2600.

As for `O=C(NC(=S)Nc1ccccc1N1CCCCC1)c1ccc(F)cc1`, the fluorescence intensity was 6710. Take `CCOC(=O)C1CCN(C(=O)Nc2ccc(Cl)cc2)CC1`: the fluorescence intensity is 2770. For the molecule `Cc1cc(C(=O)OCC(=O)Nc2ccccc2Cl)c(C)o1`, the fluorescence intensity was 8500.

Regarding `COc1ccc(NC(=S)N2CCc3cc(OC)c(OC)cc3C2)cc1`, the fluorescence intensity is 5760. For the molecule `c1ccc(-c2ccnc3nc(-n4cccc4)nn23)cc1`, the fluorescence intensity was 16400 (active). In the case of `COc1ccc(CN(C(=O)c2cccs2)c2nccs2)cc1OC`, the fluorescence intensity is 3950. Regarding `Brc1ccc2nc(-c3ccccc3)c(Cc3ccccc3)n2c1`, the fluorescence intensity was 6060. In the case of `CC1(C)CC(N(Cc2ccccc2)C(=O)Cc2ccccc2)CCO1` (stereo not given), the fluorescence intensity is 4030. Take `COc1cccc(C(NC(C)=O)c2nc(-c3cnc4ccccc4c3)cs2)c1` (stereo not given): the fluorescence intensity was 3770. Take `COc1ccc(N2CCN(CCNC(=O)c3nnc(Cc4c(F)cccc4Cl)o3)CC2)cc1`: the fluorescence intensity was 24000 (active). Consider `O=C(C1CCCO1)N(c1ccc(F)cc1)C1C=CS(=O)(=O)C1` (stereo not given), for which the fluorescence intensity is 3830. For the molecule `C/C(=N\O)C1(C)N(O)C(C)(C)C(c2ccc(Br)cc2)=[N+]1[O-]` (stereo not given), the fluorescence intensity was 25600 (active). In the case of `CC(C)(O)C#Cc1ncc(C(F)(F)F)cc1Cl`, the fluorescence intensity is 4380. In the case of `CCCCCc1c(-c2ccc(OC)c(OC)c2)ncn1CCc1ccccc1OC`, the fluorescence intensity is 6300. As for `O=C(c1ccc2c(c1)OCO2)N1CCN(C(=O)c2ccco2)CC1`, the figure is 20500 (active); as for `Cc1ccccc1CSc1nnc(CCCCCNC(=O)OC(C)(C)C)o1`, 3660. `COCCNc1ncnc2c1ncn2[C@H]1CN(CCN2CCOCC2)C[C@@H](CO)O1`: the fluorescence intensity is 3590. Regarding `Cc1cc(=O)oc2c1ccc1ccccc12`, the fluorescence intensity is 3640. Then `Cc1ccc2oc(C(=O)N3CCN(C)C[C@@H]3C(C)C)c(C)c2c1`, with 3260.

Consider `Cc1ccc(CN(Cc2cccnc2)C(=S)Nc2cc(Cl)ccc2C)cc1`, for which the fluorescence intensity was 4690. For the molecule `COCCNC(=O)C1CCCN(Cc2ccccc2Cl)CC1` (stereo not given), the fluorescence intensity is 3660. As to `CC(=O)NS(=O)(=O)c1ccc(N/C(N)=N/c2nc(C)cc(C)n2)cc1`, the fluorescence intensity is 3910. In the case of `CC(C)Cn1cnc2c1c(=O)n(CC(=O)NN)c(=O)n2Cc1ccccc1`, the fluorescence intensity is 4610.

For the molecule `COc1ccccc1Nc1ncc(C(C)=O)c(C)n1`, the fluorescence intensity was 2840. As for `O=C(c1ccco1)N1CCN(C(=O)C2c3ccccc3Oc3ccccc32)CC1`, the fluorescence intensity is 10300. As for `CCOC(=O)c1c(CN(C)C)n(-c2ccccc2)c2cc(Br)c(O)cc12`, the fluorescence intensity was 5060. Then `CC(C)N1CCC(=NNc2ccc([N+](=O)[O-])cc2S(=O)(=O)N2CCOCC2)CC1`, with 3480; and `Cc1cc(NC(=O)[C@H](C)NC(=O)c2ccco2)ccc1Br`, with 3700. `COC(=O)c1ccc(NC(=O)c2cc3c(CO)cnc(C)c3oc2=Nc2cccc(C(N)=O)c2)cc1`: the fluorescence intensity was 2910. With `O=[N+]([O-])c1c(NCCO)cc(Sc2nc3ccccc3s2)c2nonc12`, the fluorescence intensity is 16100 (active). `O=C(Cc1ccc(-n2c(=O)[nH]c3ccccc3c2=O)cc1)N1CCN(c2cccc(Cl)c2)CC1`: the fluorescence intensity is 22000 (active). Turning to `Cc1ccc(/C=N/NC(=O)c2sccc2OCc2ccc(F)cc2)cc1`, the fluorescence intensity is 3080. As for `O=C1CCc2cc(S(=O)(=O)N3CCC(C(=O)NCc4ccccc4Cl)CC3)ccc2N1`, the fluorescence intensity was 5010. Turning to `Cc1c(Cl)cccc1NC(=S)NCC(O)c1ccccc1` (stereo not given), the fluorescence intensity is 2920.
